Screens (PubChem BioAssay)
Compounds with a hit are over-represented: about 6% of the library has one in this group of screens.
PLK1 PBD inh: inhibitors of human PLK1 polo-box domain binding; Potency, µM, hits mostly inhibitors; Plk1 PBD binding of FITC phosphopeptide, fluorescence polarization; actives 2.8% (n = 360,000); also: series mostly up to about 57 µM; nearly all actives have a fitted effect of over 65% in size
Tau fluor cs: counter-screen for tau fibril formation inhibitors. tau K18 P301L Alexa594 fluorescence, heparin fibrillization. Potency, µM (highest dose often 57.7 µM). actives 0.93% (n = 280,000). AID 1463; also: nearly all actives have a fitted effect of over 55% in size
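Human tau K18 P301L (15 uM unlabeled, 0.24 uM Alexa 594-labeled) in 100 mM sodium acetate pH 7 with 20 uM heparin, 6 hr at 37 C. ThT 30 uM added, 1 hr ambient; Alexa 594 FP and total fluorescence read at 555/632 nm.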
Tau ThT inhib: blocks human tau fibril formation measured by thioflavin T; recombinant tau K18 P301L (four-repeat tau fragment), heparin-induced fibrillization, ThT fluorescence; Potency, µM (highest dose often 57.4 µM), usual class: inhibitors; AID 1460; P10636; actives 2.1% (n = 270,000); also: nearly all actives have a fitted effect of over 55% in size
Target sequence (P10636 561-689 P618L limits assumed): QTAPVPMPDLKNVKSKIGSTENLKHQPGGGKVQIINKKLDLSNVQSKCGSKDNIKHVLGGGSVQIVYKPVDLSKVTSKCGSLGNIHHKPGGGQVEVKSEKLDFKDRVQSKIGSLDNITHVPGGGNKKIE
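Heparin-induced fibrillization of the P301L-mutant K18 repeat-domain fragment of human tau was followed by ThT binding in quantitative high-throughput format.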
VDR inhibitor: blocks the human vitamin D receptor; P11473; VDR-SRC2-3 peptide fluorescence polarization, 2 h; Potency, µM, actives largely listed as inhibitors; actives 0.93% (n = 400,000); AID 504847
Target sequence (P11473 whole entry, looked up): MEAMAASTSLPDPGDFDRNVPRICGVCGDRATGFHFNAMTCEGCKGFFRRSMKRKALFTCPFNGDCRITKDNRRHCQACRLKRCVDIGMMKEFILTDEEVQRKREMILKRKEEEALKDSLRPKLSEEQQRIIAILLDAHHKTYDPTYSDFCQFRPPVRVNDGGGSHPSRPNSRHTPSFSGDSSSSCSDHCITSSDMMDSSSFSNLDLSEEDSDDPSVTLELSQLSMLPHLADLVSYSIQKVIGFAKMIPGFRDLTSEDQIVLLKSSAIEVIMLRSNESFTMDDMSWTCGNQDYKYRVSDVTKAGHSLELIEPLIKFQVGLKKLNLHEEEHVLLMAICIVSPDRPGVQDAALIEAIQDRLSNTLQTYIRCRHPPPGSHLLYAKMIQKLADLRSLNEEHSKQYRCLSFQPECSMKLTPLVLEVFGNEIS
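Reagent solutions, kept cold and dark, are dispensed first; compounds are then pinned in at 23 nl, plates briefly spun, and incubated 2 h at ambient temperature. Inhibition of VDR–SRC2-3 peptide binding is read by fluorescence polarization.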
Sfp inh: Sfp phosphopantetheinyl transferase inhibition; Potency, µM, actives largely listed as inhibitors; actives 3.5% (n = 310,000); AID 1490; Biochemical Sfp PPTase activity, qHTS;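 also: the enzyme is Sfp with the accession as filed and its product quenches rhodamine fluorescence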
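Fluorescence-quenching assay with 15 nM Sfp, 5 uM rhodamine-CoA and 12.5 uM BHQ-2-labelled ybbR peptide in pH 7.6 Hepes/MgCl2 buffer. Enzyme was pre-incubated with compound for 15 min at room temperature. Rate was taken from the 30-min fluorescence change (525/598 nm).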
Tau fibril FP: tau fibrillization inhibition (FP); P10636; K18 P301L tau heparin fibrillization, Alexa594 FP, 6 h; actives 0.39% (n = 280,000); Potency, µM (doses to about 57.7 µM), usual class: inhibitors; also: nearly all actives have a fitted effect of over 55% in size
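FP of Alexa 594-tau after heparin (20 uM) induction. Substrate: human K18 P301L, 15 uM unlabeled, 0.24 uM labeled. Buffer 100 mM sodium acetate pH 7. 6 hr, 37 C.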
Of the large screens only hits and unclear results are named; the others gave an inactive call. Calls follow the shape of the dose curve; as a rule, active = well fitted curve in the direction sought with a large enough effect; inconclusive = small, poorly fitted or top-dose-only effect, or another doubt; inactive = no such curve, though single readings can be large; an effect the other way counts as inactive or inconclusive.

O=C(Nc1ccc2c(c1)C(=O)c1ccccc1-2)c1ccccc1	none (no result: Tau fluor cs, Tau ThT inhib, Sfp inh, Tau fibril FP)
CCOC(=O)Cc1nnc(NC(=O)c2ccccc2OCC)s1	none
COc1ccc(-c2n[nH]c(C)c2-c2ccc(Cl)cc2)c(O)c1OC	Tau ThT inhib inconclusive
O=C(CSCc1cnn(-c2ccccc2)c1-n1cccc1)NCc1ccc(F)cc1	Tau fibril FP inconclusive (no result: PLK1 PBD inh, Sfp inh)
O=c1cc2c(=O)oc3cc(O)c(O)oc3c2c(O)c1O	PLK1 PBD inh inconclusive, Tau ThT inhib 4.47µM, Sfp inh 5.01µM, Tau fibril FP inconclusive
O=C(CSc1nc2ccccc2c(=O)n1CC1CCCO1)NCc1ccc2c(c1)OCO2 (stereo not drawn)	PLK1 PBD inh 27µM
Cc1cc(C)cc(NC(=O)C2CCN(S(=O)(=O)c3cn(C)cn3)CC2)c1	none (no result: PLK1 PBD inh, Sfp inh)
CSc1ccc(CN2C(=O)NC3(CCCCC3)C2=O)cc1	none
Brc1ccc(/C=C/C=N/Nc2nc3ccccc3s2)cc1	none
C#CCOCCOCCOCCNc1nc(N2CCN(C(=O)[C@H]([C@@H](C)CC)n3cc([C@@H](N)CO)nn3)CC2)nc(N2CCN(C(=O)[C@H](Cc3cc4ccccc4[nH]3)n3cc([C@@H](N)C(C)CC)nn3)CC2)n1 (stereo partly drawn)	Tau ThT inhib inconclusive, Sfp inh 50µM (no result: PLK1 PBD inh, VDR inhibitor)
O=C(O)C1CCC(NSc2ccccc2[N+](=O)[O-])CC1 (stereo not drawn)	PLK1 PBD inh 2.4µM, Tau ThT inhib 16µM, VDR inhibitor 28µM, Tau fibril FP 18µM
Nc1nc(Nc2ccccc2)nc(NCc2ccccc2)c1[N+](=O)[O-]	Tau fluor cs inconclusive, Tau ThT inhib inconclusive, Tau fibril FP inconclusive
O=C(Nc1ccccc1)Nc1nnc(CSCc2ccccc2Cl)s1	Tau fluor cs inconclusive, Tau fibril FP 10µM
O=C(Nc1ccccc1C(=O)O)c1ncn[nH]1	Sfp inh 45µM
CC[C@]1(c2cccc(C)c2)C(=O)N(C(=O)OC)N1C(=O)OC	PLK1 PBD inh 12µM, VDR inhibitor inconclusive (no result: Tau fluor cs, Tau ThT inhib, Tau fibril FP)
C[C@@H]1CN([C@@H](C)CO)C(=O)c2cccc(NC(=O)c3nc4ccccc4s3)c2O[C@@H]1CN(C)CC1CC1	none (no result: Tau fluor cs, Tau ThT inhib, Sfp inh, Tau fibril FP)
COc1cc(C2Nc3ccc4ccccc4c3C3=C2C(=O)CC(C)(C)C3)ccc1OC(C)C(=O)O (stereo not drawn)	PLK1 PBD inh inconclusive (no result: Tau fluor cs, Tau ThT inhib, Tau fibril FP)
O=C1/C(=C/c2ccc(N3CCOCC3)o2)SC(=Nc2ccccc2)N1CCc1c[nH]c2ccccc12	Tau fluor cs inconclusive, Tau ThT inhib 14µM, VDR inhibitor 79µM, Sfp inh 2.8µM, Tau fibril FP inconclusive
COc1ccccc1NC(=O)Cn1c(=O)n(CCc2ccccc2)c(=O)c2c3c(sc21)CN(C(C)=O)CC3	none (no result: PLK1 PBD inh, Sfp inh)
O=C(C1CCN(S(=O)(=O)c2cccc3nonc23)CC1)N1CCN(c2ccc(F)cc2)CC1	Tau fibril FP inconclusive (no result: PLK1 PBD inh, Sfp inh)
CCOc1ccc(-c2cc(C(=O)NCCc3ccccc3)c3c(-c4ccc(C)cc4)[nH]nc3n2)cc1	none (no result: PLK1 PBD inh, Sfp inh)
O=C(c1cnn2c(-c3ccccc3)cc(-c3ccccc3)nc12)N1CCN(Cc2ccccc2)CC1	none (no result: Tau fluor cs, Tau ThT inhib, Sfp inh, Tau fibril FP)
COc1cccc(C(=O)Nc2ccc(Cl)c(-c3nc4ccccc4[nH]3)c2)c1	Tau fluor cs inconclusive, Tau ThT inhib inconclusive, Tau fibril FP 25.1µM (no result: PLK1 PBD inh, Sfp inh)
CC1=NOC(=O)/C1=C\c1ccc(-c2cccc(Cl)c2)o1	PLK1 PBD inh 0.53µM, Tau fluor cs inconclusive, Tau ThT inhib 16µM, VDR inhibitor inconclusive, Sfp inh 20µM
CCCN(C(=O)c1cc2ccc3cccnc3c2[nH]1)c1ccc(F)cc1	none (no result: PLK1 PBD inh, Sfp inh)
COc1ccc(C)cc1NC(=O)C(=O)NCC(c1cccnc1)N1CCN(c2ccccc2F)CC1 (stereo not drawn)	Tau fluor cs inconclusive (no result: PLK1 PBD inh, Sfp inh)
COC(=O)CSc1nc(-c2cccs2)ccc1C#N	PLK1 PBD inh inconclusive, Tau ThT inhib inconclusive, Sfp inh 39.8µM
c1ccc(-c2cn3nc(-c4ccccc4)cnc3n2)cc1	none
Oc1ccccc1CNc1cnc2ccccc2c1	none
COc1ccc(OCC2c3cc(OC)c(OC)cc3CCN2C(=O)C(C)C)cc1 (stereo not drawn)	PLK1 PBD inh 27µM
CCCCCCCCCCCCCCCCn1cc[n+](C)c1	Tau ThT inhib inconclusive, Sfp inh 22µM
